The values that follow come from paper PMC7862700, “An all-to-all approach to the identification of sequence-specific readers for epigenetic DNA modifications on cytosine”.

Common to all, as to assay: DAPPL (digital affinity profiling via proximity ligation, sequencing); 10 mM Tris-HCl pH 7.5, 50 mM NaCl, 1 mM DTT, 4% glycerol, room temperature, 30 min; GST-TFs on glutathione beads, 16-mer random dsDNA library, 0.1% formaldehyde crosslink after washing; high values mean tight binding
Assay [1] addresses T1, FEV (Homo sapiens, UniProt Q99581 1-238).
T1 sequence: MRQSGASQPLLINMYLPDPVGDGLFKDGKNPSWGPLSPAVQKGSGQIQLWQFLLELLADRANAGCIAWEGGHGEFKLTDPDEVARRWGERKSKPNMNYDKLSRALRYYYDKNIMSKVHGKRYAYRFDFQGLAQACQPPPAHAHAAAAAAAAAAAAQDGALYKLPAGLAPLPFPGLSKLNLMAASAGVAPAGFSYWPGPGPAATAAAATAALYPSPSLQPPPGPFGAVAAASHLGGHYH
The conditions noted are these: protein: recombinant; tags: N-terminal GST; dsDNA, one strand shown. The method, boiled down: (§1)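 Pools were built from human transcription factors expressed in yeast as GST fusions, captured on glutathione beads and DNA-barcoded, along with a tag-only sample. Incubation with 200 nmole of a 16-mer random double-stranded DNA library lasted 30 min at room temperature in Tris/NaCl/DTT/glycerol buffer, and was followed by washing, 0.1% formaldehyde crosslinking, proximity ligation, PCR amplification and Illumina NextSeq500 sequencing. Binding signal is the quotient of each hexamer's read frequency for a factor and its frequency for the tag-only sample.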

For assay [2], the target named is ETV5 (Homo sapiens, UniProt P41161 1-510). As to conditions: protein: recombinant; tags: N-terminal GST; dsDNA, one strand shown. The method, boiled down: as §1
ETV5, sequence (P41161 whole entry): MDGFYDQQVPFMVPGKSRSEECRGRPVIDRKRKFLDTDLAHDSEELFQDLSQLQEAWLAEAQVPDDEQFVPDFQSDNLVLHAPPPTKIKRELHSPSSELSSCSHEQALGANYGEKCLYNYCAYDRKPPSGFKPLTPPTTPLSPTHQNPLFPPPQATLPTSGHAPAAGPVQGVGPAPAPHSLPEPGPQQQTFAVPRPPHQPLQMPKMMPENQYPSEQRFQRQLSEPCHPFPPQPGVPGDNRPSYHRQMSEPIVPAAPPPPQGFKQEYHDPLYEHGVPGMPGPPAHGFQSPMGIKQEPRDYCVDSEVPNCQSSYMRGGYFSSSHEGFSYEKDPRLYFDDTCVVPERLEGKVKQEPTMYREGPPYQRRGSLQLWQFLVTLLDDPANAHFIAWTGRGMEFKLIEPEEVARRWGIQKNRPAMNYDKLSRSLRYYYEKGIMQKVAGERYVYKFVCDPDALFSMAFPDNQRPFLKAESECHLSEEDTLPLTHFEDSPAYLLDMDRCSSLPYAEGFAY
Assay [3] has as its target HSF1 (Homo sapiens, UniProt Q00613 1-529). As to conditions: protein: recombinant; tags: N-terminal GST; chain copies: 3; dsDNA, one strand shown. The method, boiled down: as §1
Assay [4] concerns the target T2, SPIC (Homo sapiens, UniProt Q8N5J4 1-248).
T2 sequence: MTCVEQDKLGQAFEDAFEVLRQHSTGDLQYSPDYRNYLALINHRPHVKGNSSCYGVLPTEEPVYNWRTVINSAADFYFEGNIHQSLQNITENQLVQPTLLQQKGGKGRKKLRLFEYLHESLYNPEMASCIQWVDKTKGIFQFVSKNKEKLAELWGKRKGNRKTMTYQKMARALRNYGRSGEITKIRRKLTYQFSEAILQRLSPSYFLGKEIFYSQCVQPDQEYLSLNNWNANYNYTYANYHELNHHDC
The conditions noted are these: protein: recombinant; tags: N-terminal GST; dsDNA, one strand shown. The method, boiled down:
as §1

Assay [5] addresses ELF4 (Homo sapiens, UniProt Q99607 1-663). As to conditions: protein: recombinant; tags: N-terminal GST; dsDNA, one strand shown. The method, boiled down: as §1
Assay [6] has as its target T3, ELK4 (Homo sapiens, UniProt P28324-2 1-405).
T3 sequence: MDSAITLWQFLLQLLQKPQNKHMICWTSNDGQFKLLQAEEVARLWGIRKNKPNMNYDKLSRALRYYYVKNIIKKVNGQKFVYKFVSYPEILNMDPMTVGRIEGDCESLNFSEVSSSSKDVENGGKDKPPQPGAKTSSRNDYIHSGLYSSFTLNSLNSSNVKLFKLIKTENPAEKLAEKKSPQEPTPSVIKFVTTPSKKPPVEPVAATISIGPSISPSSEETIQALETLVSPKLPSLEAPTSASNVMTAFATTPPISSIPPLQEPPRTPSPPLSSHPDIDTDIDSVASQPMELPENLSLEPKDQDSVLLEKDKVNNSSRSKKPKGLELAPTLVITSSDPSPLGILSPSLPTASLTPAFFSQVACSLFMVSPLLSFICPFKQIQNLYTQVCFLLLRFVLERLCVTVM
The conditions noted are these: protein: recombinant; tags: N-terminal GST; dsDNA, one strand shown. The method, boiled down: as §1

Assay [7] deals with T4, ETV2 (Homo sapiens, UniProt O00321 1-342).
T4 sequence: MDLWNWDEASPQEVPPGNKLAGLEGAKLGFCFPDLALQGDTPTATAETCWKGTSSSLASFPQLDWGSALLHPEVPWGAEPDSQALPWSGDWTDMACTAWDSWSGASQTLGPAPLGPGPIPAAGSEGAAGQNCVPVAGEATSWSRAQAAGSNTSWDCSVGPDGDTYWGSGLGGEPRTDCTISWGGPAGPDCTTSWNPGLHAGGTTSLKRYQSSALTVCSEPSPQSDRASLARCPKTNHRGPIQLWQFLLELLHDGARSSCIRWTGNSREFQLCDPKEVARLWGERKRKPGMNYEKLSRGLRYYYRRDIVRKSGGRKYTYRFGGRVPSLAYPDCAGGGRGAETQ
As to conditions: protein: recombinant; tags: N-terminal GST; dsDNA, one strand shown. The procedure, abridged: as §1

In assay [8] the target is T5, ELF3 (Homo sapiens, UniProt P78545 1-371).
T5 sequence: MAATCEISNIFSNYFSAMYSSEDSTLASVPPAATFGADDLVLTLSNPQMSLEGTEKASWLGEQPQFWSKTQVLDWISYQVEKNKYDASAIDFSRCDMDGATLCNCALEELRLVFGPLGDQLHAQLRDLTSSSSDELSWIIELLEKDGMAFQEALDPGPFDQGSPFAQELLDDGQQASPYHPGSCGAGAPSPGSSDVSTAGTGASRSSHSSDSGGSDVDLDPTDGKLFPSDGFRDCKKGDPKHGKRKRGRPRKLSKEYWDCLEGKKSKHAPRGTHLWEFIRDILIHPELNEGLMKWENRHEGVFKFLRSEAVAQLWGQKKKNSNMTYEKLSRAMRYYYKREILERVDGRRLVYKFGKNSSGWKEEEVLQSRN
As to conditions: protein: recombinant; tags: N-terminal GST; dsDNA, one strand shown. The procedure, abridged: as §1

Assay [9] has as its target CRX (Homo sapiens, UniProt O43186 1-299). The conditions noted are these: protein: recombinant; tags: N-terminal GST; dsDNA, one strand shown. The procedure, abridged:
as §1

In assay [10] the target is ETV1 (Homo sapiens, UniProt P50549 1-477). The conditions noted are these: protein: recombinant; tags: N-terminal GST; dsDNA, one strand shown. The procedure, abridged:
as §1

HSF1, sequence (Q00613 whole entry): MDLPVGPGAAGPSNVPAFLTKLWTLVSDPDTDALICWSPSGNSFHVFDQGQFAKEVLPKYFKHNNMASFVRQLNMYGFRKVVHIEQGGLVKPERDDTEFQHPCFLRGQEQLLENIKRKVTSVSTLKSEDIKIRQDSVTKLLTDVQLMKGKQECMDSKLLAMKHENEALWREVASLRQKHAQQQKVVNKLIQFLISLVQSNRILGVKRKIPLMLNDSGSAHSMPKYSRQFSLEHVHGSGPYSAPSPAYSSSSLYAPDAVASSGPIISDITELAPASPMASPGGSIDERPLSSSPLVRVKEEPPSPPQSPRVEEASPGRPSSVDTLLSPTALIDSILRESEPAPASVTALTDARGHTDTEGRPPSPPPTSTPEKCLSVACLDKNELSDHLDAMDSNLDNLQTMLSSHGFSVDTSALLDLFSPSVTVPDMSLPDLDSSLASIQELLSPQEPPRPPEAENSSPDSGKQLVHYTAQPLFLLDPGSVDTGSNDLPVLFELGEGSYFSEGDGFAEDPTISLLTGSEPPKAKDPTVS
ELF4, sequence (Q99607 whole entry): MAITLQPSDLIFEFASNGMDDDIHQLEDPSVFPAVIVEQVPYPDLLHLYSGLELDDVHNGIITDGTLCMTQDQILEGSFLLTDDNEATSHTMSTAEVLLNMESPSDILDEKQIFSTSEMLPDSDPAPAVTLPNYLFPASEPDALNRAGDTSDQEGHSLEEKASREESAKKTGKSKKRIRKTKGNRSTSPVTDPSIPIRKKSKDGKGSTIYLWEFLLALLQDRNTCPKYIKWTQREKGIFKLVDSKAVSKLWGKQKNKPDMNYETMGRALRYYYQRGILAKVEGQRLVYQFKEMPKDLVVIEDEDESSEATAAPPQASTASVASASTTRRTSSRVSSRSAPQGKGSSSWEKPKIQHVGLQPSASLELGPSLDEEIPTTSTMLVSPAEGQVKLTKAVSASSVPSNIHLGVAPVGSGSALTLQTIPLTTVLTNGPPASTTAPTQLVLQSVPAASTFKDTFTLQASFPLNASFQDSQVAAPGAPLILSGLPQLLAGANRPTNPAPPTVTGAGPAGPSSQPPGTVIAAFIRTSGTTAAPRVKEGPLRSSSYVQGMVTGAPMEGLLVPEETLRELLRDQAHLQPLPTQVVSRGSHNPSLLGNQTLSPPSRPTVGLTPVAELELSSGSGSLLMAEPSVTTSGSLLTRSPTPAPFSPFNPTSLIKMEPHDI
CRX, sequence (O43186 whole entry): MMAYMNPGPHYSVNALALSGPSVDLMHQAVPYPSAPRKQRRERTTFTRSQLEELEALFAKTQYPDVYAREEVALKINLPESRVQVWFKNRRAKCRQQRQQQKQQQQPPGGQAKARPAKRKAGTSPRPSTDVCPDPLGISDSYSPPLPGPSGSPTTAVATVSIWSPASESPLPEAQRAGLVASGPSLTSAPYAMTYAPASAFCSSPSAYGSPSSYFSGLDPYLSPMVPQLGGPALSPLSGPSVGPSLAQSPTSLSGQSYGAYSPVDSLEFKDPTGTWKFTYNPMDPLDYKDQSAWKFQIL
ETV1, sequence (P50549 whole entry): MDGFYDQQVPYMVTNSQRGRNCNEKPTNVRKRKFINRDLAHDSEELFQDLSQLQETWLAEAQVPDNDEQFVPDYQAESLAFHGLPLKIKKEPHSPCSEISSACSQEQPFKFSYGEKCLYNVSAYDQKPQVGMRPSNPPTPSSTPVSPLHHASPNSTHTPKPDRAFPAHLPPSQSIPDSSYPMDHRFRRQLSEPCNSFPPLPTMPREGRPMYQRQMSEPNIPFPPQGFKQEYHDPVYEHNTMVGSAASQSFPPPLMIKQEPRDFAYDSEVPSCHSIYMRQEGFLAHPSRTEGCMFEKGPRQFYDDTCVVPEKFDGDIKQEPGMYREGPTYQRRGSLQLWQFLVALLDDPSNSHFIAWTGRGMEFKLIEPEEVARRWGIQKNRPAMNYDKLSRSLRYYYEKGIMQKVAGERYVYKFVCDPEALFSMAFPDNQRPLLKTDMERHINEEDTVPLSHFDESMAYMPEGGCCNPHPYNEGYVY

Turning to TCCGCA, the binding signal is 1.91 fold enrichment (6-mer frequency, TF over GST control) in [1]; 2.24 fold enrichment (6-mer frequency, TF over GST control) in [2]; 1.21 fold enrichment (6-mer frequency, TF over GST control) in assay [3]; 2.46 fold enrichment (6-mer frequency, TF over GST control) in assay [4]; 1.98 fold enrichment (6-mer frequency, TF over GST control) in assay [5]; 1.76 fold enrichment (6-mer frequency, TF over GST control) in assay [6]. Moreover, the binding signal in assay [7] is 1.98 fold enrichment (6-mer frequency, TF over GST control); in assay [8] it was 2.22 fold enrichment (6-mer frequency, TF over GST control); in [9], 1.35 fold enrichment (6-mer frequency, TF over GST control); in assay [10], 2.15 fold enrichment (6-mer frequency, TF over GST control).

Take CTCCCA: the binding signal in [1] was 1.39 fold enrichment (6-mer frequency, TF over GST control); in assay [2], 1.37 fold enrichment (6-mer frequency, TF over GST control); in assay [3], 1.17 fold enrichment (6-mer frequency, TF over GST control); in assay [4] it was 1.38 fold enrichment (6-mer frequency, TF over GST control); in [5], 1.4 fold enrichment (6-mer frequency, TF over GST control); in assay [6] it was 1.44 fold enrichment (6-mer frequency, TF over GST control). Further, the binding signal was 1.08 fold enrichment (6-mer frequency, TF over GST control) in assay [7]; 1.36 fold enrichment (6-mer frequency, TF over GST control) in assay [8]; 1.19 fold enrichment (6-mer frequency, TF over GST control) in assay [9]; 1.32 fold enrichment (6-mer frequency, TF over GST control) in assay [10].

TTTTAT: the binding signal is 1.32 fold enrichment (6-mer frequency, TF over GST control) in assay [1]; 1.26 fold enrichment (6-mer frequency, TF over GST control) in assay [2]; 1.46 fold enrichment (6-mer frequency, TF over GST control) in assay [3]; 1.39 fold enrichment (6-mer frequency, TF over GST control) in assay [4]; 1.4 fold enrichment (6-mer frequency, TF over GST control) in [5]; 1.26 fold enrichment (6-mer frequency, TF over GST control) in assay [6]. For the same sequence, the binding signal was 1.36 fold enrichment (6-mer frequency, TF over GST control) in [7]; 1.32 fold enrichment (6-mer frequency, TF over GST control) in assay [8]; 1.77 fold enrichment (6-mer frequency, TF over GST control) in assay [9]; 1.3 fold enrichment (6-mer frequency, TF over GST control) in assay [10].

GAACTC: the binding signal was 1.28 fold enrichment (6-mer frequency, TF over GST control) in assay [1]; 1.29 fold enrichment (6-mer frequency, TF over GST control) in assay [2]; 1.25 fold enrichment (6-mer frequency, TF over GST control) in assay [3]; 1.32 fold enrichment (6-mer frequency, TF over GST control) in assay [4]; 1.26 fold enrichment (6-mer frequency, TF over GST control) in assay [5]; 1.14 fold enrichment (6-mer frequency, TF over GST control) in assay [6]. The binding signal was 1.1 fold enrichment (6-mer frequency, TF over GST control) in assay [7]; 1.29 fold enrichment (6-mer frequency, TF over GST control) in [8]; 1.02 fold enrichment (6-mer frequency, TF over GST control) in assay [9]; 1.35 fold enrichment (6-mer frequency, TF over GST control) in assay [10].

In the case of AATTGC, the binding signal in assay [1] is 1.39 fold enrichment (6-mer frequency, TF over GST control); in assay [2] it was 1.43 fold enrichment (6-mer frequency, TF over GST control); in assay [3], 1.24 fold enrichment (6-mer frequency, TF over GST control); in [4], 1.2 fold enrichment (6-mer frequency, TF over GST control); in assay [5], 1.36 fold enrichment (6-mer frequency, TF over GST control); in assay [6], 1.29 fold enrichment (6-mer frequency, TF over GST control). In addition, the binding signal in assay [7] is 1.44 fold enrichment (6-mer frequency, TF over GST control); in assay [8], 1.5 fold enrichment (6-mer frequency, TF over GST control); in [9] it was 1.17 fold enrichment (6-mer frequency, TF over GST control); in assay [10], 1.35 fold enrichment (6-mer frequency, TF over GST control).

For the sequence TTGTAA, the binding signal in assay [1] was 1.2 fold enrichment (6-mer frequency, TF over GST control); in assay [2], 1.35 fold enrichment (6-mer frequency, TF over GST control); in assay [3], 1.4 fold enrichment (6-mer frequency, TF over GST control); in assay [4], 1.31 fold enrichment (6-mer frequency, TF over GST control); in [5], 1.24 fold enrichment (6-mer frequency, TF over GST control); in assay [6] it was 1.36 fold enrichment (6-mer frequency, TF over GST control). The binding signal is 1.36 fold enrichment (6-mer frequency, TF over GST control) in [7]; 1.44 fold enrichment (6-mer frequency, TF over GST control) in [8]; 1.62 fold enrichment (6-mer frequency, TF over GST control) in assay [9]; 1.31 fold enrichment (6-mer frequency, TF over GST control) in assay [10].

Turning to CTTCGA, the binding signal in [1] is 1.35 fold enrichment (6-mer frequency, TF over GST control); in [2] it was 1.4 fold enrichment (6-mer frequency, TF over GST control); in assay [3], 2.52 fold enrichment (6-mer frequency, TF over GST control); in [4] it was 1.42 fold enrichment (6-mer frequency, TF over GST control); in [5], 1.4 fold enrichment (6-mer frequency, TF over GST control); in assay [6], 1.3 fold enrichment (6-mer frequency, TF over GST control). In addition, the binding signal in [7] is 1.38 fold enrichment (6-mer frequency, TF over GST control); in assay [8], 1.42 fold enrichment (6-mer frequency, TF over GST control); in assay [9], 1.49 fold enrichment (6-mer frequency, TF over GST control); in assay [10] it was 1.35 fold enrichment (6-mer frequency, TF over GST control).
